Reference: the supplement of paper PMC10681739

Key:
[1] = biological target: T1, ETS1 (UniProt P14921); assay: ETS1 binding intensity (PBM fluorescence), ETS1 alone (arbitrary fluorescence units); higher = stronger binding; details: ETS1 concentration 1 nM; RUNX1 concentration 0 nM
T1 sequence: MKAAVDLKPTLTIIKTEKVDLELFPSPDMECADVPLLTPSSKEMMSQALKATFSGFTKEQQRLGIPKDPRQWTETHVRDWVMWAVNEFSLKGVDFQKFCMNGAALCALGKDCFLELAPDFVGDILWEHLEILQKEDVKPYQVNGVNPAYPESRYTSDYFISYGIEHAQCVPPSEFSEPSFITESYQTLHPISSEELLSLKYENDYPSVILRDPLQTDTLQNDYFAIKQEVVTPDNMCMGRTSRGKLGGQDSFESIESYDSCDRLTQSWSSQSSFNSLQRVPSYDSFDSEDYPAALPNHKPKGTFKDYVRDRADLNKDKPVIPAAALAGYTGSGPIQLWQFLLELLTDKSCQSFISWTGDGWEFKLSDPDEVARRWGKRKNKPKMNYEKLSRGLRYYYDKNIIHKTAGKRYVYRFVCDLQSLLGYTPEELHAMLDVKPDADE

[2] = biological target: RUNX1 (UniProt Q01196); assay: RUNX1 binding intensity (PBM fluorescence), RUNX1 alone (arbitrary fluorescence units); higher = stronger binding; details: RUNX1 concentration 2 nM; ETS1 concentration 0 nM
Protocol: (§1)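 Cooperative gcPBM on 36-bp genomic probes with neighbouring ETS1 and RUNX1 sites. Recombinant human RUNX1 (2 nM) was incubated alone or with ETS1 (25 nM) and detected with anti-RUNX1 antibody plus Alexa488 secondary. Values are medians over 4 replicate spots; the RUNX1+ETS1 data were normalised to the RUNX1-only data. The probes sit in constant array flanks that are not printed.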

[3] = biological target: T1, ETS1; assay: ETS1 binding intensity (PBM fluorescence) in presence of RUNX1, normalised to ETS1-only experiment (arbitrary fluorescence units); higher = stronger binding; details: ETS1 concentration 1 nM; RUNX1 concentration 25 nM
[4] = biological target: RUNX1 (UniProt Q01196); assay: RUNX1 binding intensity (PBM fluorescence) in presence of ETS1, normalised to RUNX1-only experiment (arbitrary fluorescence units); higher = stronger binding; details: RUNX1 concentration 2 nM; ETS1 concentration 25 nM
Protocol: as §1
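Throughout, for RUNX1 binding intensity (PBM fluorescence) in presence of ETS1, normalised to RUNX1-only experiment: Full-length recombinant human ETS1 or RUNX1 bound to double-stranded 36-bp genomic probes on microarrays, detected by protein-specific primary antibody and Alexa488 secondary, spot fluorescence as median of four replicate spots.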
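Throughout, for RUNX1 binding intensity (PBM fluorescence), RUNX1 alone: Full-length recombinant human RUNX1 bound to double-stranded 36-bp genomic probes on a high-density microarray, scored as Alexa488 fluorescence per spot via anti-RUNX1 antibody, median of four replicate spots.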

RUNX1, sequence (Q01196 whole entry): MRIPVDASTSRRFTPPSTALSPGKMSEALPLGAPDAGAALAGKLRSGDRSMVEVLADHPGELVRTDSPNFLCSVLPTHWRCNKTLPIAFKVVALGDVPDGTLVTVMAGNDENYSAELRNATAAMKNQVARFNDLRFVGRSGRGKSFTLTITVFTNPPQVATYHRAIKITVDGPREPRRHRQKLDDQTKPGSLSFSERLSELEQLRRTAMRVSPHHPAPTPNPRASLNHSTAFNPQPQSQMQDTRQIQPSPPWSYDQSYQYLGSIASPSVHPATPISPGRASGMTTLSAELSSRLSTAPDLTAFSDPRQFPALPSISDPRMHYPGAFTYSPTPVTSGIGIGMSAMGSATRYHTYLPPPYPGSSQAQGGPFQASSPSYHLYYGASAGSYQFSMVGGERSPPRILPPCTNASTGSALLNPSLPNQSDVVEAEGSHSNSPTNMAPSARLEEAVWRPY

Sequence	ETS1 binding intensity [1]	RUNX1 binding intensity [2]	ETS1 binding intensity [3]	RUNX1 binding intensity [4]
ATCAAACCCCAGGATATGTTGGTTTTGTAGGTTGTC	562	874	524	629
ACTTGACTTCCTGTGGGGTGTGTGGTGTCTGCACTT	940	798	901	2010
GGACTCTGGCAGGAAGCTGTTTGTGGTTGTCACACC	3140	796	11000	1150
GAAAACTAAGCAGGATGTGGTCTCGGCTGGAGCCTG	2730	657	5380	2020
TATTCAGGCTTCCGGGTGATGTTTGTGGCCACCCGG	3800	671	5020	1510
CAGGGTGTCGGCTTCCGGCGGTTGCCCACTTTCGGC	1100	763	1090	1790
GAGACTTTCGCTTCCGGCTGCCGCAGGCGCTTCGCT	1830	710	1700	1550
ACGTTTCGGGGTTTCCGGGCCAGCGGTTTCGGGCGC	702	937	1140	2050
TTGAGGGGAAGGGGAGGAAGTGGTCATTGGAACTTG	2530	776	3150	990
AGCTCCCCTCCCCGGAAACTTGACCACCTAGCCCAG	1510	875	1660	813
GCAGCATTTCCTGACTTCTTCGCCCCTGTGGTTGCA	440	850	480	1690
ACACCTCAGGCAGGATGTGGTAGGGGTTGCCCCAGA	3730	1020	6810	2700
AGGCCGCTTCCTCCCACATGAAACCGCAGGCTTCGG	374	3590	1590	10900
TCCAGGCATTTCCCCCATGTTGGCTCACCGCACTAT	416	1260	594	1290
